Experimental data taken from PubChem BioAssay (Tox21).
Inconclusive results are not listed. Active and inactive are the calls of the source. The call rests on the fitted dose curve; in most records, active means well fitted cell-killing curve with a large enough effect in the repeat runs; inconclusive means weak or mixed curves, or effect the other way; inactive means flat fitted curve, though single readings scatter.

assay: qHTS assay to identify small molecule agonists of the TGF-beta/Smad signaling pathway - cell viability counter screen (AID 1346829); settings: SBE-bla HEK293T viability, CellTiter-Glo luminescence, 5 h; series mostly up to 76.8 µM; activity change, negative = cytotoxicity: at the top concentration; further: nearly all actives have a fitted effect of over 45% in size; on activity change, negative = cytotoxicity: top concentration of the series differs between compounds
Excerpt: National Center for Advancing Translational Sciences [NCATS]
NIH Chemical Genomics Center [NCGC]
U.S. Environmental Protection Agency [EPA]
National Institutes of Environmental Health Sciences [NIEHS]
National Toxicology Program [NTP]
U.S. Food and Drug Administration [FDA]
Transforming growth factor beta (TGF-beta) superfamily consists of a large number of structurally related dimeric proteins that act as hormones or local mediators in regulating a wide range of biological functions. This superfamily includes TGF-betas themselves, the bone morphogenetic proteins (BMPs) and the activins. These ligands induce oligomerization of serine/threonine receptor kinases and phosphorylate the cytoplasmic signaling molecules of Smad protein family. CellSensor SBE-bla HEK 293T cell line (Life Technologies, Carlsbad, CA), responsive to TGF-beta was used to screen Tox21 10K compound library for identification of agonists/antagonists of the Smad signaling pathway. This cell line contains a beta-lactamase reporter gene under control of the Smad binding element (SBE) stably integrated into HEK 293T cells. Also cytotoxicity of the compounds was tested in parallel by measuring the cell viability using CellTiter-Glo assay system in the same wells.
Tox21 Assay Protocol Summary:
SBE-bla HEK 293T cells were dispensed at 4,000/well in 6 uL of assay medium into black wall/clear-bottom 1536-well plates using a Multidrop Combi (ThermoFisher Scientific, Waltham, MA) dispenser. After the assay plates were incubated at 37 C and 5% CO2 for an overnight, 23 nL of compounds dissolved in DMSO, positive controls or DMSO only was transferred to the assay plate by a Pintool station (Kalypsys, San Diego, CA). The assay plates were incubated at 37 C and 5% CO2 for 5 hr. One uL of LiveBLAzer B/G FRET substrate (Life Technologies) was added using a Flying Reagent Dispenser (FRD, Aurora Discovery, San Diego, CA) and the plates were incubated at room temperature for 2 hr. Fluorescence intensity (405 nm excitation, 460 nm and 530 nm emissions) was measured using an Envision plate reader (PerkinElmer, Shelton, CT). For cytotoxicity read, 4 uL of CellTiter-Glo reagent (Promega Corporation, Madison, WI) was added to each well of the assay plates using FRD. After 30min incubation at room temperature, the luminescence intensity was measured using ViewLux plate reader (PerkinElmer).
On the % scale 0 is the no-effect control and ±100 the full control effect; potency means the concentration at half of the fitted maximal effect.

For `CCN1CCN(c2cc(-c3ccc(F)cc3)c3c(n2)CCCCCC3)CC1`, which activity change, negative = cytotoxicity is on record?
The activity change, negative = cytotoxicity was -0.583% [at 15.8 µM] (inactive).

For `CC1(C)C(=O)N(CO)C(=O)N1CO`, which “activity change, negative = cytotoxicity” value is on record?
The value was -0.37% (inactive).

With `O=S(O)O` as the compound, how does the activity change, negative = cytotoxicity read?
Its activity change, negative = cytotoxicity is -1.2% [at 15.8 µM] (inactive).

Which “activity change, negative = cytotoxicity” value does the source give for `Cc1cn[nH]c1` here?
The value was 0.0207% [at 35.3 µM] (inactive).

Which Potency does the source give for `CC(C)(c1cc(Br)c(O)c(Br)c1)c1cc(Br)c(O)c(Br)c1` here?
Its Potency is “inactive”.

For `Cn1cnc2ncnc(N)c21`, which “activity change, negative = cytotoxicity” value is on record?
The value was -2.78% [at 35.3 µM] (inactive).

For `CCCCCCCCCCCCCOP(=O)(O)O`, which “activity change, negative = cytotoxicity” value is on record?
The value was 4.48% (inactive).

For `CC1CCCNC1` (stereo not given), which “activity change, negative = cytotoxicity” value is on record?
Its value is -1.14% (inactive).

For `O=C(O)CCn1c2c(c3ccccc31)C[C@H](NS(=O)(=O)c1ccc(F)cc1)CC2`, which “activity change, negative = cytotoxicity” value is on record?
Its value is 0.0202% [at 35.3 µM] (inactive).

With `CCCCN(C)C` as the compound, how does the “activity change, negative = cytotoxicity” value read?
Its value is -12.3% (inactive).

Which “activity change, negative = cytotoxicity” value does the source give for `CC(C)(c1cc(Br)c(OCCO)c(Br)c1)c1cc(Br)c(OCCO)c(Br)c1` here?
Its value is -18.1% (inactive).

With `CCCCCCCCCCCCCCCC` as the compound, how does the “activity change, negative = cytotoxicity” value read?
Its value is -3.52% (inactive).

Which “activity change, negative = cytotoxicity” value does the source give for `Cc1ccc(O)cn1` here?
The value was 8.31% (inactive).

Which “activity change, negative = cytotoxicity” value does the source give for `C[n+]1c2cc(N)ccc2cc2ccc(N)cc21` (tested in a mixture with another compound) here?
The value was 10.6% [at 35.3 µM] (inactive).

For `CC(C)c1ccccc1N`, which “activity change, negative = cytotoxicity” value is on record?
Its value is -9.69% (inactive).

For `CCCCCCCC/C=C/CCCOC(C)=O`, which “activity change, negative = cytotoxicity” value is on record?
The value was 0.299% (inactive).

Which “activity change, negative = cytotoxicity” value does the source give for `C[C@]12CC[C@H]3C(=CCc4cc(O)ccc43)[C@@H]1CCC2=O` here?
Its value is -13.9% (inactive).

Which Potency does the source give for `CN(C)CCCN1c2ccccc2CCc2ccccc21` here?
Its Potency is “inactive”.

For `COc1ccc2sc(C(=O)Nc3nnn[nH]3)c(OC(C)C)c2c1`, which “activity change, negative = cytotoxicity” value is on record?
Its value is -0.64% (inactive).

For `CC(C)=CC1CC(C)CCO1` (stereo not given), which “activity change, negative = cytotoxicity” value is on record?
Its value is -14.4% (inactive).

With `O[C@@H](c1cc(C(F)(F)F)nc2c(C(F)(F)F)cccc12)[C@H]1CCCCN1` as the compound, how does the “activity change, negative = cytotoxicity” value read?
Its value is -25.1% [at 35.3 µM] (inactive).

With `CC(O)C#CC(C)O` (stereo not given) as the compound, how does the “activity change, negative = cytotoxicity” value read?
The value was 21.1% (inactive).

With `Cc1cc(Nc2ccc(O)cc2)ccc1N` as the compound, how does the “activity change, negative = cytotoxicity” value read?
Its value is 12.6% (inactive).

Which “activity change, negative = cytotoxicity” value does the source give for `Cc1ccc2ccc3cccc4ccc1c2c34` here?
The value was 0.814% (inactive).

With `CCCCCCCC/C=C\CCCCCCCC(=O)NCc1ccc(O)c(OC)c1` as the compound, how does the “activity change, negative = cytotoxicity” value read?
Its value is -9.17% [at 35.3 µM] (inactive).

For `CC(=O)OC1CCCCC1`, which “activity change, negative = cytotoxicity” value is on record?
The value was -0.984% (inactive).

Which “activity change, negative = cytotoxicity” value does the source give for `CSc1c(Cl)c(Cl)c(Cl)c(Cl)c1Cl` here?
Its value is -11.9% (inactive).

With `CNCC[C@H](Oc1cccc2ccccc12)c1cccs1` as the compound, how does the “activity change, negative = cytotoxicity” value read?
Its value is -4.34% [at 35.3 µM] (inactive).

For `c1ccc(Nc2cccc3ccccc23)cc1`, which Potency is on record?
The Potency was “inactive”.

For `C=C[C@](C)(O)CC[C@@H]1[C@@]2(C)CCCC(C)(C)[C@@H]2CC[C@@]1(C)O`, which “activity change, negative = cytotoxicity” value is on record?
Its value is -25.1% (inactive).

Which Potency does the source give for `CCN=C1C=CC(=C(c2ccc(N(CC)CC)cc2)c2ccc(N(CC)CC)cc2)c2ccccc21` here?
The Potency was 24.4 µM (active).

Which Potency does the source give for `O=C(Nc1ccc(Cl)cc1)Nc1ccc(Cl)c(C(F)(F)F)c1` here?
Its Potency is 15.1 µM (active).

Which “activity change, negative = cytotoxicity” value does the source give for `CCc1ccc(O)c(C(C)(C)C)c1` here?
Its value is -2.91% (inactive).

Which Potency does the source give for `CCCCCCCOC(=O)c1ccc(O)cc1` here?
Its Potency is “inactive”.

Which “activity change, negative = cytotoxicity” value does the source give for `C=CC(C)C#N` (stereo not given) here?
Its value is -17.9% (inactive).

With `CCCCCCCC/C=C\CCCCCCCC(=O)N(C)CC(=O)O` as the compound, how does the “activity change, negative = cytotoxicity” value read?
Its value is -16.2% (inactive).

For `NC1(c2ccc(-c3nc4ccn5c(=O)[nH]nc5c4cc3-c3ccccc3)cc2)CCC1`, which “activity change, negative = cytotoxicity” value is on record?
Its value is -15.4% [at 35.3 µM] (inactive).

With `CS(C)(=O)=O` as the compound, how does the “activity change, negative = cytotoxicity” value read?
The value was 3.82% (inactive).

For `NC(=O)c1nc(-c2cccc(-c3cc(F)ccc3OCC(F)(F)C(F)(F)F)c2)n[nH]1`, which “activity change, negative = cytotoxicity” value is on record?
The value was -18% (inactive).

Which “activity change, negative = cytotoxicity” value does the source give for `c1ccc2c(c1)CCC2` here?
Its value is -2.04% (inactive).
